From PubChem BioAssay
Entries with a potency or affinity are not part of this list. Calls of active or inactive are those of the source.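 How the source made its calls: active means a fitted half-maximal concentration no higher than twice the top valid tested dose, with signal falling as cells die; inconclusive means flat curve between -70% and -30%, or poor fit; inactive means the rest, including signal rising instead of falling.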

assay: HeLa cell cytotoxicity, dose response, cytotoxicity control, ATP luminescence, cherry-pick samples (AID 687004); settings: HeLa viability, ATP luminescence (CellTiter-Glo), 48 h; series mostly up to 26 µM

SMILES | outcome
C[C@@H]1CN([C@H](C)CO)C(=O)c2cc(NS(=O)(=O)c3ccc(Cl)cc3)ccc2O[C@H]1CN(C)S(=O)(=O)c1ccc(F)cc1 | inactive
CCOC(=O)CNC(=O)CSc1ncnc2c1cnn2-c1ccc(OC)cc1 | inactive
O=C([C@@H]1[C@@H](CO)[C@@H]2Cn3c(cccc3=O)[C@@H]2N1CCC(F)(F)F)N1CCCCC1 | inactive
O=C(C[C@@H]1CC[C@@H]2[C@H](COC[C@H](O)CN2Cc2cccc(C(F)(F)F)c2)O1)NCc1ccccc1 | inactive
CC=Cc1ccc2n(c1=O)C[C@H]1[C@H](CO)[C@@H](C(=O)NCc3ccc4c(c3)OCO4)[C@@H]2N1C(=O)C1CC1 (mixture of isomers) | inactive
Cc1cc(C)c(NC(=O)C2CCC(=O)N2)c(C)c1 (configuration not stated) | inactive
CCCNC(=O)Nc1ccc2c(c1)C(=O)N(C)C[C@H](OC)[C@@H](C)CN(C(=O)CC)[C@@H](C)CO2 | inactive
CCCNC(=O)N1C[C@@H](O)COC[C@H]2O[C@H](CC(=O)N3CCN(C)CC3)CC[C@@H]21 | inactive
COc1ccc(NC(=O)N(C)C[C@H]2OCCCC[C@@H](C)Oc3ccc(N(C)C)cc3C(=O)N([C@H](C)CO)C[C@H]2C)cc1 | inactive
COc1ccc(NC(=O)Nc2ccc3c(c2)C(=O)N([C@H](C)CO)C[C@H](C)[C@H](CN(C)C(=O)Cc2ccccc2)OCCCC[C@H](C)O3)cc1 | inactive
COc1ccccc1CNC(=O)C[C@@H]1CC[C@@H]2[C@H](COc3ccc(NC(C)=O)cc3C(=O)N2C)O1 | inactive
C[C@@H]1CCCCO[C@@H](CN(C)Cc2ccc3c(c2)OCO3)[C@@H](C)CN([C@H](C)CO)C(=O)c2cc(NS(=O)(=O)c3ccc(F)cc3)ccc2O1 | inactive
